This is an account of results in PubChem BioAssay (NCATS).

Records with an inconclusive call do not appear. Entries that show only a call come without a potency. The source made the active and inactive calls. Calls come from the whole dose curve; as a rule, active = well fitted inhibition curve with a large enough effect; inconclusive = small, poorly fitted or top-dose-only effect; inactive = flat fitted curve, though single readings scatter.

Calcium and integrin-binding protein 1 (Homo sapiens), sequence (Q99828 whole entry, looked up): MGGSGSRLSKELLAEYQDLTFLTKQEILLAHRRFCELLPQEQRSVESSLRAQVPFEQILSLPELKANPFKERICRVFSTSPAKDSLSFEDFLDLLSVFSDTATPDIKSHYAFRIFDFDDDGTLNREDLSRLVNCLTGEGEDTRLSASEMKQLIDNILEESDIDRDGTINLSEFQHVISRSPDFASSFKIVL

The experiment addresses Calcium and integrin-binding protein 1 (Homo sapiens) (UniProt Q99828). Kind of experiment: Primary qHTS for Identification of Calcium Integrin Binding Protein 1 (CIB1) Competitor (AID 1508620).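 Note: GST tagged CIB1 binding a fluorescein labelled alphaIIb integrin peptide tracer; top concentration of the series differs between compounds.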 The conditions noted are these: CIB1-GST / FITC-alphaIIb peptide fluorescence polarization; series mostly up to 114 µM. The method, boiled down: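 CIB1-GST (1 uM final) and compound incubated 15 min at room temperature before adding FITC-alphaIIb peptide tracer (100 nM final). Competition for binding read by fluorescence polarization (ex 480, em 540) after another 15 min at room temperature.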
Regarding `CN(C)CCOC1=Cc2ccccc2Sc2ccc(Cl)cc21`, the Potency entry was “inactive”. Then `CCc1cccc2c(CCO)c[nH]c12`, with “inactive”; and `COC(=O)C1=C(C)NC(C)=C(C(=O)OCCc2ccc(N3CCN(C(c4ccccc4)c4ccccc4)CC3)cc2)C1c1cccc([N+](=O)[O-])c1` (configuration not stated), with “inactive”; and `CCN(CC)CC(=O)Oc1ccc(NC(C)=O)cc1`, with “inactive”. The same measure for `COc1ccc2cc(C=O)ccc2c1`: “inactive”. The same measure for `Cc1ccc(CCn2c3c(c4cc(Cl)ccc42)CN(C)CC3)cn1`: “inactive”. As to `COc1c(N2C[C@@H]3CCCN[C@@H]3C2)c(F)cc2c(=O)c(C(=O)O)cn(C3CC3)c12`, the Potency result is “inactive”. For `COC(=O)c1cc(Cl)ccc1OC`, the Potency entry was “inactive”.

For `CCOCCn1c(C2CCN(CCc3ccc(C(C)(C)C(=O)O)cc3)CC2)nc2ccccc21`, the Potency entry is “inactive”. On to `Cc1ccc(C(=O)C(=O)O)cc1C`, for which the Potency entry is “inactive”.

Turning to `CCOC(=O)[C@H](CCc1ccccc1)N[C@@H](C)C(=O)N(CC(=O)O)C1Cc2ccccc2C1`, the Potency entry was “inactive”.

`O=C(O)CCCC[C@@H]1SC[C@@H]2NC(=O)N[C@@H]21`: the Potency entry is “inactive”. `Cc1oc(=O)oc1COC(=O)[C@@H]1N2C(=O)[C@@H](NC(=O)[C@H](N)c3ccccc3)[C@H]2SC1(C)C`: the Potency entry was “inactive”. The same measure for `C/C(=C(/OCCOc1ccc(Cl)cc1)c1ccc(Cl)cc1Cl)n1ccnc1`: “inactive”; for `CN1C(=O)c2ccccc2C1=O`: “inactive”; for `CN(C)CCN1CCN(c2cccc(Cl)c2)C1=O`: “inactive”.

Consider `N#C/C(=C1/SC[C@@H](c2ccc(Cl)cc2Cl)S1)n1ccnc1`, for which the Potency result was “inactive”. Take `Cc1cc(O)c(C)c(C)c1O`: the Potency entry is “inactive”. Then `CCCN(CCC)C(=O)C(CCC(=O)OCCCN1CCN(CCOC(=O)Cc2c(C)n(C(=O)c3ccc(Cl)cc3)c3ccc(OC)cc23)CC1)NC(=O)c1ccccc1` (configuration not stated), with “inactive”.

Turning to `CC(=O)N1CCN(c2ccc(O)cc2)CC1`, the Potency entry is “inactive”. Consider `O=C(O)c1ccccc1S`, for which the Potency entry is “inactive”. Regarding `CO/N=C(/C(=O)N[C@@H]1C(=O)N2C(C(=O)OCOC(=O)C(C)(C)C)=C(C)CS[C@H]12)c1csc(N)n1`, the Potency result is “inactive”. For the compound `C[C@@H](O[C@H]1OCCN(Cc2n[nH]c(=O)[nH]2)[C@H]1c1ccc(F)cc1)c1cc(C(F)(F)F)cc(C(F)(F)F)c1`, the Potency result was “inactive”. In the case of `O=C1NC2CCCCN2C12CCN(CCCN1c3ccccc3CCc3ccc(Cl)cc31)CC2` (configuration not stated), the Potency result was “inactive”.

For `CSCC[C@H](NC(=O)[C@H](Cc1c[nH]c2ccccc12)NC(=O)CCNC(=O)OC(C)(C)C)C(=O)N[C@@H](CC(=O)O)C(=O)N[C@@H](Cc1ccccc1)C(N)=O`, the Potency result is “inactive”. `Nc1c(NC/C=C\COc2cc(CN3CCCCC3)ccn2)c(=O)c1=O`: the Potency result is “inactive”. Consider `Oc1cccc2[nH]ccc12`, for which the Potency result was “inactive”. For `c1ccc2occc2c1`, the Potency entry is “inactive”. As to `CCOc1ccccc1OCC1CNCCO1` (configuration not stated), the Potency entry was “inactive”. With `Cc1nc(C2CCCCC2)c(-c2ccc(S(N)(=O)=O)c(F)c2)o1`, the Potency entry is “inactive”. On to `CCO[C@H](Cc1ccc(OCCc2ccc(OS(C)(=O)=O)cc2)cc1)C(=O)O`, for which the Potency result is “inactive”.

In the case of `C/C(=N/NC(=O)c1ccncc1)C(=O)O`, the Potency entry is “inactive”. For `CCN1C(=O)c2ccccc2C1Nc1ccc(OCCN2CCCCC2)cc1` (configuration not stated), the Potency entry was “inactive”. Take `CCC(C(=O)OCCN1CCOC(c2ccccc2)C1C)c1ccccc1` (configuration not stated): the Potency result was “inactive”. `CCCCCCCCCCCCCC[N+](C)(C)C`: the Potency entry was “inactive”.

Consider `CCN(CC)CCOc1ccc(/C(=C(\Cl)c2ccccc2)c2ccccc2)cc1`, for which the Potency result is “inactive”. The same measure for `O=[N+]([O-])c1cncn1CCN1CCOCC1`: “inactive”.
